12-LOX inh: blocks human arachidonate 12S-lipoxygenase | purified 12hLO, xylenol orange hydroperoxide absorbance | Potency, µM (doses to about 108 µM), for the others: top-dose activity change, negative = inhibition, actives largely listed as inhibitors | AID 1671190 | hit rate 1.1% among 580,000 | P18054; further: potency means the concentration at half of the fitted maximal effect
Target sequence (P18054 whole entry, looked up): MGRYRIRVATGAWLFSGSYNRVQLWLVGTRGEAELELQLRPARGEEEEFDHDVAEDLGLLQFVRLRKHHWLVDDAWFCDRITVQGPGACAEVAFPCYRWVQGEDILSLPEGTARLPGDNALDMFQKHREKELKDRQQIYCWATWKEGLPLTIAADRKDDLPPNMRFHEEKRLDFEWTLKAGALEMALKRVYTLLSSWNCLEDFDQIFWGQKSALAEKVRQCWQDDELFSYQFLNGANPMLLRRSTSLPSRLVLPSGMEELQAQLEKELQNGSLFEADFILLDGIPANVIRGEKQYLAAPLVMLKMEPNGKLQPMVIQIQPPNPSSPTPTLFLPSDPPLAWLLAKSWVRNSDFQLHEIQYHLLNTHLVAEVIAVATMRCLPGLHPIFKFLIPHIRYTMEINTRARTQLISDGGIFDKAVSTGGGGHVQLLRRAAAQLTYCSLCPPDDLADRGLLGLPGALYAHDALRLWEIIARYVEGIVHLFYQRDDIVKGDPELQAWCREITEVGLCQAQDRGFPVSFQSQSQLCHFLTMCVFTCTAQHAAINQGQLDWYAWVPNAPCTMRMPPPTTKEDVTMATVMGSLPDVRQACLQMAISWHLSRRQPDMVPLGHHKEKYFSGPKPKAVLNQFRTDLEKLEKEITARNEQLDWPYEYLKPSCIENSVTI
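Purified human 12hLO at 150 nM in 25 mM Hepes, 0.01% Triton X-100, pH 7.0, preincubated 15 min at room temperature with compound. Reaction started with 40 uM arachidonic acid, 30 min at room temperature. Hydroperoxide measured by Fe-xylenol orange, 573/405 nm absorbance ratio.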
HT1080 IDH1KD tx: kills HT-1080 cells with IDH1 knockdown. HT-1080 IDH1 knockdown viability, ATP luminescence, 48 h. Potency, µM (titrated, usually from 46.1 µM), for the others: top-dose activity, negative = toxicity, actives largely listed as cytotoxic. hit rate 2% among 360,000;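 further: potency means the concentration at half of the fitted maximal effect; 0% = DMSO wells and -100% = cell-free medium wells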
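HT-1080-IDH1KD cells (IDH1 knocked down), 750/well in RPMI with 5% FBS, treated with compound 48 h at 37 degrees C. Viability by CellTiter-Glo luminescence, normalised to DMSO and no-cell wells; concentration-response curves classed.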
DT40 TDP1 no CPT: qHTS for Inhibitors of human tyrosyl-DNA phosphodiesterase 1 (TDP1): qHTS in cells in absence of CPT; hit rate 15% among 420,000; Potency, µM (highest dose often 46.2 µM), without a hit: top-dose activity change, negative = growth inhibition, actives largely listed as inhibitors; DT40 Tdp1-/- hTDP1 cells, no CPT, ATP luminescence, 48 h; further: potency means the concentration at half of the fitted maximal effect; nearly all actives have a fitted effect of over 55% in size
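Growth of hTDP1-complemented DT40 Tdp1-knockout cells is measured by ATP luminescence after at least 48 hr compound exposure at 37 °C, with DMSO substituting for the 20 nM CPT used in the parallel screen.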
HT1080NT lethal: kills 2HG-producing HT-1080-NT fibrosarcoma cells; HT-1080-NT fibrosarcoma viability, CellTiter-Glo ATP luminescence, 48 h; Potency, µM (doses to about 46.1 µM), inactives show top-dose activity, negative = less viability, most hits filed as cytotoxic; hit rate 1.6% among 360,000;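 further: NT is the 2HG producing partner of a matched IDH1 knockdown line; potency means the concentration at half of the fitted maximal effect; 0% = DMSO-treated cells and -100% = media-only wells without cells; nearly all actives have a fitted effect of over 55% in size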
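Read-out is CellTiter-Glo luminescence after 10 minutes at room temperature, following 48 hours' compound treatment of HT-1080-NT cells (750 cells/well, RPMI, 5% FBS, 37 degrees C).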
IL-1B inflam inh: inflammasome signaling inhibition, IL-1 beta readout. THP-1 LPS/ATP IL-1B secretion, AlphaLISA, 16 h; active compounds read low. activity change, % at 57.5 µM. hit rate 4.7% among 360,000. AID 743279; in the data active means activity change below about -50%; inconclusive means mostly about -30% to -49%
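THP-1 cells pretreated 1 hr with compounds (up to 57.5 uM final), then stimulated with LPS (250 ng/mL final) plus ATP (1.25 mM final); secreted IL-1B measured by AlphaLISA after 16 hr, decreased signal indicating inhibition.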
TDP1 cell CPT: DT40-hTDP1 cell growth loss with CPT; Potency, µM (series often up to 46.2 µM), for inactives: top-dose activity change, negative = growth inhibition, actives largely listed as inhibitors; hit rate 12% among 420,000; chicken DT40 Tdp1-/-;hTDP1 cells + 20 nM CPT, ATP luminescence, 48 h; AID 686979; further: potency means the concentration at half of the fitted maximal effect; nearly all actives have a fitted effect of over 55% in size
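Cell growth measured by CellTiter-Glo luminescence after a minimum 48 h, 37 C compound exposure with 20 nM CPT in Tdp1-knockout DT40 cells stably expressing hTDP1, seeded 400/well; qHTS titration format.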
The depositor's hits bear a star; u = inconclusive; x = not tested or not shown; [ ] = dose if it differs, or a comment. This excerpt belongs to a sample that is enriched for hits. Unless noted, the call rests on the fitted dose curve; in most records, active means well fitted curve in the direction sought with a large enough effect; inconclusive means small, poorly fitted or top-dose-only effect, or another doubt; inactive means no such curve, though single readings can be large; an effect the other way counts as inactive or inconclusive. Unless noted, on the % scale 0 is the no-effect control and ±100 the full control effect.

SMILES	12-LOX inh	HT1080 IDH1KD tx	DT40 TDP1 no CPT	HT1080NT lethal	IL-1B inflam inh	TDP1 cell CPT
O=C1CCSc2ccc(Cl)cc2N1Cc1ccc(Cl)cc1	0%	-4%[9.24 µM]	29µM*	-25%	u	u
CCOc1ccc(/C=N/NC(=O)NC23CC4CC(CC(C4)C2)C3)cc1O	u	-22%	u	-15%	-16	u
CCCCCCSc1ccc([C@@H]2[C@H]3C(=O)N(C)C(=O)[C@H]3[C@]3(C(=O)OC)CCCCN23)cc1	u	0%	u	7%	-18	u
Cc1cc(-c2ccccc2)nc(Oc2ccc(C(C)(C)C)cc2)c1S(C)(=O)=O	8%	-20%	21µM*	-17%	-16	u
COc1ccc(NC(=O)c2cc(CN3C(=O)c4ccccc4C3=O)ccc2OC)cn1	-16%	21µM*	u	u	-4	u
Cc1cc(NC(=O)CN2C(=O)NC3(CCCCCC3)C2=O)ccc1Br	11%	u	21µM*	u	-13	u
Cc1ccc(-c2nnc(NCc3nc4ccccc4[nH]3)c3ccccc23)cc1S(=O)(=O)N(C)C	-4%	-15%	23µM*	-11%	-3	10µM*
CN1CCc2c(OCC(=O)N3CCC(Cc4ccccc4)CC3)cccc2C1=O	-6%	-26%	18µM*	-26%	u	21µM*
COCCn1c(C(C)C)nc2sc3ccccc3c(=O)c2c1=O	-1%	0%	-27%	9%	20	-20%
CCCCCCNC(=O)Cc1cccc2ccccc12	-18%	x	x	x	x	x
Cc1cc(C)c(S(=O)(=O)N2CCN(Cc3cccc4cccnc34)CC2)c(C)c1	0%	x	x	x	x	x
O=C(NNC(=S)Nc1ccccc1)c1ccccc1[N+](=O)[O-]	13%	12%	-27%	16%	-73*	8%
CCCCn1c(=O)c2c(nc(-n3nc(C)c(C)c3C)n2CCOCC)n(C)c1=O	14%	x	x	x	x	x
CCNC(=O)CN1CCN(C(C(=O)O)c2c[nH]c3cc(OCc4ccccc4)ccc23)CC1 (stereo not given)	-11%	x	x	x	x	x
COCCNc1nc(NCc2cccc(OC)c2OC)c2sccc2n1	7%	-21%	12µM*	u	26	u
COc1ccc(Cc2c(-c3cccc(Cl)c3)nc3c(C)cc(Br)cn23)c(C)c1	7.9µM*	23µM*	2.6µM*	21µM*	u	2.6µM*
O=c1cc(N2CCOCC2)oc2c(Nc3ccccc3)nccc12	7%[176 µM]	x	x	x	x	x
CC1CCCCN1CCNC(=O)c1ccc2c(=O)n(Cc3ccc(Cl)cc3)c(=S)[nH]c2c1 (stereo not given)	u	23µM*	u	21µM*	-97*	u
COc1cccc(-c2cnc3c(NC=O)cc(-c4ccc(S(C)(=O)=O)cc4)cn23)c1	0%	u	16µM*	u	14	18µM*
CNC(=O)N1CCCC(c2nc(CCOCC3CCCC3)no2)C1 (stereo not given)	66%	x	x	x	x	x
Cc1ccc(C(=O)C(C)OC(=O)c2ccc3ccccc3n2)cc1 (stereo not given)	-3%	x	x	x	x	x
COc1ccc(CNC(=O)C[C@H]2C[C@H](C(=O)N3CCOCC3)[C@@]3(C)c4[nH]c5cc(-c6ccco6)ccc5c4CCN3C2=O)cc1OC	u	3%	u	2%	-6	u
O=C(NCC(c1cccs1)N1CCOCC1)c1ccccc1NS(=O)(=O)c1ccc(Br)cc1 (stereo not given)	0%	2%	15µM*	-9%	-9	u
C[C@@H]1CCC(=O)N(CC[C@H](Oc2ccccc2)c2ccccc2)CC1	-4%	0%	13µM*	13%	-4	u
O=C(Nc1ccc(N2CCCC2)cc1)c1cccc(Cl)c1	u	-5%	13µM*	-15%	-19	-24%
SMILES	12-LOX inh	HT1080 IDH1KD tx	DT40 TDP1 no CPT	HT1080NT lethal	IL-1B inflam inh	TDP1 cell CPT
Cc1ccc(NC(=O)c2ccc(C)cc2)cc1	4%	23%	-7%	9%	-2	4%
C(=N\Nc1nccc(-c2cccnc2)n1)/c1ccccc1	0%	-15%	u	1%	-54*	0.033µM*
Nc1nc(SCC(=O)NCc2ccco2)[nH]c(=O)c1-c1ccccc1	13%	14%	-8%	-3%	28	-7%
O=c1oc2ccccc2c(NC2CCCC2)c1NS(=O)(=O)c1ccc(F)c(F)c1	-6%	x	x	x	x	x
O=C(NC(c1ccc(F)cc1)c1ccc2ccccc2n1)C1CCN(CCOc2ccc(Cl)cc2)CC1 (stereo not given)	u	21µM*	21µM*	u	-27	21µM*
Cn1c(=O)c2c(nc(NCCCN3CCOCC3)n2Cc2ccccc2Cl)n(C)c1=O	20%	x	x	x	x	x
COC[C@H]1C[C@@H](NC(=O)c2cnccn2)[C@H](O)[C@@H]1O	81%[176 µM]	x	x	x	x	x
O=C(c1ccccc1)c1sc(N2CCCCCC2)nc1-c1ccccc1	43%	-20%	15µM*	-23%	-17	u
O=C(NCc1ccccc1)[C@@H]1C[C@H]1[C@@H](NP(=O)(c1ccccc1)c1ccccc1)c1ccccc1	-12%	-2%	u	u	0	-27%
C[C@H](CO)N1C[C@H](C)[C@@H](CN(C)C(=O)Nc2ccc(C(F)(F)F)cc2)Oc2c(NC(=O)NC3CCCCC3)cccc2C1=O	-10%	-22%	u	-25%	u	-84%
COCCCNC(=O)C(=O)Nc1ccc2c(c1)N(S(=O)(=O)c1cccs1)CCC2	2%	2.3µM*	0.58µM*	u	19	0.65µM*
COc1ccc(NC(=O)c2cccc(S(=O)(=O)Nc3ccc(Br)cc3)c2)cn1	u	u	23µM*	u	-80*	u
CCCNC(=O)c1cc(C2CCCCN2C(=O)c2cccs2)on1 (stereo not given)	-3%	0%	3%	3%	14	u
CCOc1ccccc1N1CCN(C2=C(NS(=O)(=O)c3cccs3)C(=O)c3ccccc3C2=O)CC1	-1%	u	26µM*	u	-29	u
Cc1ccccc1-c1nc2c(=O)n(C)c(=O)nc-2n(C)n1	x	x	0.63µM*	x	x	0.71µM*
CCN(c1ccccc1)S(=O)(=O)c1ccc(OC)c(NC(=O)Cc2ccc(F)cc2)c1	-10%	-11%	18µM*	-3%	u	u
O=C(c1ccc(Cl)cc1)c1c[nH]c(C(=O)NNc2ccccc2)c1	u	5.2µM*	0%	u	-6	10%
CN1C(=O)c2cccn2CC1CNC(=O)c1ccnn1C (stereo not given)	33%	x	x	x	x	x

Assay outcomes (PubChem)
